# The campaign covered roughly 310,000 compounds. About 14,000 (4.5%) showed an effect of 50% or more. Effects have a minus sign here. The full list was thinned out, with strong results kept by preference.
# Molecular target: human ether-à-go-go-related gene (hERG) potassium channel (human, UniProt Q12809)
# Experiment: primary screen, population patch clamp on CHO cells stably expressing hERG; higher = less effect of the substance
# 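Further: peak tail current of the secondary pulse compared with the same well before compound.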
# Sequence of human ether-à-go-go-related gene (hERG) potassium channel (Q12809 whole entry, looked up): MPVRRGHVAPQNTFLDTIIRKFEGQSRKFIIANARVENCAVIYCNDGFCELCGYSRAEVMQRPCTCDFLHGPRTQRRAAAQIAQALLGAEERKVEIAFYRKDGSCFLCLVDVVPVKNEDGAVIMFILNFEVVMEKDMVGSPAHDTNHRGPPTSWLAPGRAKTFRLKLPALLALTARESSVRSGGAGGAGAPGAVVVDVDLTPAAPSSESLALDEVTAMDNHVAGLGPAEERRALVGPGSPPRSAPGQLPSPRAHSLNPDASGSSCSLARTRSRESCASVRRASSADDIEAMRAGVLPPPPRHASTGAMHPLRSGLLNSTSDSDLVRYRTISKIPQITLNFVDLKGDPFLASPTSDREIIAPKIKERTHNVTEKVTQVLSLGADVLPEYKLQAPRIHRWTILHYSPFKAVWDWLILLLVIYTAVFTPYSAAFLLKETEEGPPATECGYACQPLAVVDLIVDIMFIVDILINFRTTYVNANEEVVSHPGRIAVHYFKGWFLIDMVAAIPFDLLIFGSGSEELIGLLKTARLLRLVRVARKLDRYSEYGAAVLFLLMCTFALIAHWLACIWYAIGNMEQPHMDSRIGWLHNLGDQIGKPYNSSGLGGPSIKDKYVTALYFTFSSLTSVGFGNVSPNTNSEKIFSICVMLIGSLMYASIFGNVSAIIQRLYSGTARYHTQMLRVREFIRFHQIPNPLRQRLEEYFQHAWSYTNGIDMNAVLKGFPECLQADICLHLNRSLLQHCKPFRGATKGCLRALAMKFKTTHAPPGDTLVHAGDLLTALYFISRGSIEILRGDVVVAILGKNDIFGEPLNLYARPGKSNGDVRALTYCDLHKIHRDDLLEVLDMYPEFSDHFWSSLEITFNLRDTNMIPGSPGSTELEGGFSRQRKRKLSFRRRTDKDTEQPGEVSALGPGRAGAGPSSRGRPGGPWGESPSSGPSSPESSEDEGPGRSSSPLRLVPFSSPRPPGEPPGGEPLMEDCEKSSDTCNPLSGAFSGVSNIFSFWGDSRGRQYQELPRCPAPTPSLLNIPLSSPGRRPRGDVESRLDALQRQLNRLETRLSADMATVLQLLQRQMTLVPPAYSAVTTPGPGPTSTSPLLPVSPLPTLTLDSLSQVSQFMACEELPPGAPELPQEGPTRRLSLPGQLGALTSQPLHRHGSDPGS
row,Structure (SMILES),"hERG current change (%, negative = inhibition) at 10uM [%]"
1,CCc1cccc(C)c1NC(=O)CN(C)S(=O)(=O)c1ccc(-c2ccc(=O)[nH]n2)s1,-55.3
2,COC(=O)c1cc(NC(=O)c2nccnc2C(=O)O)cc(C(=O)OC)c1,13.8
3,CCOc1cc(CNC2CCCC2)c(Cl)cc1OCC(=O)Nc1ccccc1,-67.8
4,COc1ccc(CNc2ccc3c(c2)ncn3-c2ccccc2OC)cc1,-23
5,O=C(/C=C/c1ccc(Cl)cc1)N(Cc1cccs1)C1CCS(=O)(=O)C1 (centres unmarked),-72.8
6,O=C(O)C(=O)O.c1cncc(CNCCc2ccc3c(c2)OCO3)c1,8.84
7,Cc1cc(C(=O)COC(=O)CN(C)S(=O)(=O)c2ccc(Cl)cc2)c(C)n1CC1CCCO1 (centres unmarked),-55.2
8,COc1ccc(CCN(C)C2CCCN(S(=O)(=O)c3ccc(C)cc3)C2)cc1OC (centres unmarked),-78
9,CCN1C(=O)CC(NCc2ccc3c(c2)OCO3)C1=O (centres unmarked),-9.23
10,O=C(c1ccccc1)N(Cc1cccc(Br)c1)C1CCS(=O)(=O)C1 (centres unmarked),-7.59
11,Cc1cc(C)c(OCCN2CCCC2)c(Cl)c1,-42.1
12,Clc1ccccc1-c1nnc2sc(-c3ccco3)nn12,-21.8
13,CC(C)n1c(SCC(=O)N2CCN(C)CC2)nc2c1c(=O)n(C)c(=O)n2C,2.15
14,O=C(c1cc(=O)c2ccccc2o1)N1CCN(c2cccc(Cl)c2)CC1,-56.4
15,Clc1ccc(CN2CCCCCCC2)cc1,-33.1
16,COc1ccc(OC)c(NC(=O)C2CCN(c3cc(-c4ccccc4)nc4ncnn34)CC2)c1,-10.8

row,Structure (SMILES),"hERG current change (%, negative = inhibition) at 10uM [%]"
1,CN(C)C1=NC[C@H](Cc2ccccc2)N1CCC1CCCC1,-43.5
2,O=S(=O)(c1ccc(-n2cnnn2)cc1)N1CCN(c2ccccc2F)CC1,-3.2
3,CCN1C(=NCC(C)C)N[C@@H](CCc2ccccc2)[C@H](C(=O)NCC(C)C)[C@H]1C,-16.2
4,CCc1ccc(N(C(=O)c2csnn2)C(C(=O)NC(C)(C)C)c2ccccn2)cc1 (centres unmarked),-42.7
5,COc1cc(OC)cc(-n2nnnc2SCC(=O)Nc2nc3c(s2)CCCC3)c1,7.1
6,Clc1cccc(Cc2ccc(Cl)nn2)c1,-3.46
7,CS(=O)(=O)NC1c2cccc3cccc(c23)C1Sc1nncn1/N=C/c1ccco1 (centres unmarked),-21.1
8,CN(C)Cc1c(O)ccc2c(=O)c(-c3ccc(Cl)cc3)coc12,-9.92
9,CCc1noc(C)c1C(=O)NNC(=O)c1ccccc1,-1.03
10,Cc1cc(-c2ccccc2)cc(-c2ccccc2)[n+]1CCc1ccccc1.[O-][Cl+3]([O-])([O-])[O-],-76.5
11,CCCOc1ccc(C(=O)Nc2cccnc2)cc1,3.01
12,COc1ccccc1C(CNC(=O)c1cccc(S(=O)(=O)Nc2ccc(C)cc2)c1)N1CCCC1 (centres unmarked),-29.8
13,CCCNC(=O)c1onc(CSc2cccc(OC)c2)c1C(=O)NCCC,-7.12
14,CCOC(=O)N1CCN(S(=O)(=O)c2ccc(-n3cnnn3)cc2)CC1,-61.4
15,CCC(C)(C)NC(=O)CN(Cc1ccc(OC)cc1)C(=O)CCC(=O)Nc1nccs1,-4.32
16,Cc1sc2nc(CN3CCN(c4ccc(O)cc4)CC3)[nH]c(=O)c2c1C,14.4

# From publication PMC4336329 (PLoS ONE, 2015)
